Screens as filed in PubChem BioAssay.
Shown are actives, neighbours in structure and some others; about 21% of the full set was active somewhere.
DT40 TDP1 no CPT: qHTS for Inhibitors of human tyrosyl-DNA phosphodiesterase 1 (TDP1): qHTS in cells in absence of CPT. DT40 Tdp1-/- hTDP1 cells, no CPT, ATP luminescence, 48 h. Potency, µM (top dose mostly 46.2 µM), most hits filed as inhibitors. hit rate 15% among 420,000. AID 686978, 2013; also: nearly all actives have a fitted effect of over 55% in size
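Seeded 400 DT40-hTDP1 cells/well (vehicle DMSO, no 20 nM CPT); pinned compounds; ≥48 hr at 37 °C; CellTiter-Glo luminescence as viability measure.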
IL-1B inflam inh: qHTS for Inhibitors of Inflammasome Signaling: IL-1-beta AlphaLISA Primary Screen | hit rate 4.7% among 360,000 | AID 743279, 2014 | activity change, % at 57.5 µM | THP-1 LPS/ATP IL-1B secretion, AlphaLISA, 16 h; active compounds read low; in the data active = activity change below about -50%; inconclusive = mostly about -30% to -49%
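Secreted IL-1B measured by AlphaLISA bead assay after 16 h compound exposure of THP-1 cells; compounds (final up to 57.5 uM) added 1 h before LPS (250 ng/mL) and ATP (1.25 mM) stimulation; lower signal means less secretion.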
RORgamma inh: qHTS for inhibitors of ROR gamma transcriptional activity; Nuclear receptor ROR-gamma (Mus musculus), P51450; hit rate 5.4% among 310,000; Potency, µM (top dose mostly 53.6 µM), actives largely listed as inhibitors; Drosophila S2 Gal4-RORgamma UAS-luciferase reporter, 20 h; AID 2551, 2010; also: nearly all actives have a fitted effect of over 60% in size
Target sequence (P51450 whole entry, looked up, the tested form may be a part): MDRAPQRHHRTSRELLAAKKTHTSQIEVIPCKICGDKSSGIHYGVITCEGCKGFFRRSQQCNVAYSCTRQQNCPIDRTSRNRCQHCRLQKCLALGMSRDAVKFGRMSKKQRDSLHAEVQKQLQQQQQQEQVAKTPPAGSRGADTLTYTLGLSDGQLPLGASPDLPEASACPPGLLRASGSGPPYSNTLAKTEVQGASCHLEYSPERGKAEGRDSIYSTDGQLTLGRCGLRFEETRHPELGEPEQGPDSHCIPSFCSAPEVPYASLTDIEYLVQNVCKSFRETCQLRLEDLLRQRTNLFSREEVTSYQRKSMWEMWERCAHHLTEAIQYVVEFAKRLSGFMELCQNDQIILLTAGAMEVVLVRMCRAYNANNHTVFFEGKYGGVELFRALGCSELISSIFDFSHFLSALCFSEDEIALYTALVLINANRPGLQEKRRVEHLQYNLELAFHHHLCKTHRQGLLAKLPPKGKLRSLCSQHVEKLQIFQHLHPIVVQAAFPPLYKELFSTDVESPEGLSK
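Schneider cells (Drosophila), stable Gal4 DBD–ROR gamma + UAS-luc; 1 hr cmpd preincubation; Cu2+ induction 700 uM final; 20 hr ambient; luminescence.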
VP16 counter: VP16 counterscreen qHTS for inhibitors of ROR gamma transcriptional activity; AID 2546, 2010; Drosophila S2 Gal4-VP16 UAS-luciferase, luminescence, 20 h; hit rate 3.5% among 310,000; Potency, µM (series often up to 53.6 µM), usual class: inhibitors;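 also: Gal4-VP16 expression switched on by copper sulfate through the metallothionein promoter; nearly all actives have a fitted effect of over 50% in size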
ELG1 DNA repair: qHTS screen for small molecules that inhibit ELG1-dependent DNA repair in human embryonic kidney (HEK293T) cells expressing luciferase-tagged ELG1; AID 504467, 2011; HEK293T ELG1-luciferase reporter, luminescence, 16 h; DNA damage induced by 5-fluorouridine; Potency, µM (top dose mostly 46.1 µM), usual class: inhibitors; hit rate 2.3% among 330,000; also: nearly all actives have a fitted effect of over 55% in size
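In this reporter screen, reduction of luminescence relative to DMSO vehicle indicated activity. Compounds and 5-fluorouridine were added together to 2,000 cells per well, incubated for 16 hr at 37 °C, then developed with ONE-Glo.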
TDP1 cell CPT: qHTS for Inhibitors of human tyrosyl-DNA phosphodiesterase 1 (TDP1): qHTS in cells in presence of CPT; Potency, µM (series often up to 46.2 µM), usual class: inhibitors; chicken DT40 Tdp1-/-;hTDP1 cells + 20 nM CPT, ATP luminescence, 48 h; hit rate 12% among 420,000; also: nearly all actives have a fitted effect of over 55% in size
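Cell growth measured by CellTiter-Glo luminescence after a minimum 48 h, 37 C compound exposure with 20 nM CPT in Tdp1-knockout DT40 cells stably expressing hTDP1, seeded 400/well; qHTS titration format.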
Hits are given with their value; 0 = inactive; ? = inconclusive; - = no result given; ! = a repeat was not active; [ ] = dose if it differs, or a comment. Unless noted, calls follow the shape of the dose curve; as a rule, active = well fitted curve in the direction sought with a large enough effect; inconclusive = small, poorly fitted or top-dose-only effect, or another doubt; inactive = no such curve, though single readings can be large; an effect the other way counts as inactive or inconclusive.

SMILES | DT40 TDP1 no CPT | IL-1B inflam inh | RORgamma inh | VP16 counter | ELG1 DNA repair | TDP1 cell CPT
COc1cccc(CC2(CO)CCN(Cc3ccc(NC(C)=O)cc3)CC2)c1 | 0 | 0 | 0 | 0 | 0 | 0
Cc1cccc(-n2nnc3c(=O)n(Cc4ccccn4)cnc32)c1 | 0 | 0 | 0 | 0 | 0 | 0
COc1ccc(/C=N/Nc2nnc(-c3ccccc3)c(=O)[nH]2)cc1 | 7.3µM | -71 | 0 | 0 | ? | 12µM
C=CCN(CC=C)Cc1cc(=O)oc2ccc3ccccc3c12 | 16µM | 0 | - | - | - | 16µM
COC(=O)CSc1ccccc1C(=O)OC | 0 | 0 | 0 | 0 | 0 | 0
Cc1ccc2nc(N3CCN(C(=O)c4ccc(F)cc4)CC3)c(C#N)cc2c1 | 23µM | 0 | ? | ? | ? | ?
CCc1c(C)nc(Nc2nc(C)c3ccc(OC)cc3n2)[nH]c1=O | 16µM | -76 | 0 | 0 | ? | ?
COC(=O)c1ccc(-c2nc(CN3CCN(C(=O)c4ccco4)CC3)c(C)o2)cc1 | 0 | 0 | - | - | - | 0
CC(=O)Nc1ccc(S(=O)(=O)N[C@@H](C)C(=O)OCC(=O)Nc2ccc3c(c2)OCCO3)cc1 | 0 | 0 | - | - | - | 0
CCn1c(SCc2ccccc2)nc2c1c(=O)[nH]c(=O)n2C | 18µM | 0 | ? | 0 | 0 | ?
CCOc1ccc(N2CC(NC(=O)CCc3ccccc3)CC2=O)cc1 (stereo unspecified) | 0 | - | - | - | - | 0
CCOc1ccc(NC(=O)Cn2nnc(-c3ccccc3F)n2)cc1 | ? | 0 | 0[0.365 µM] | - | 0 | 21µM
O=C(COC(=O)c1ccc(N2CCCC2=O)cc1)c1ccccc1 | 0 | 0 | 0 | 0 | ? | 0
Cn1c(=O)c(C(=O)NNC(=O)c2ccccc2Cl)c(O)c2ccccc21 | 18µM | 0 | 11µM | ? | 0 | ?
Cc1ccc(NC(=S)N(CCCN2CCC(C)CC2)Cc2ccco2)cc1C | ? | -78 | ? | 0 | 0 | ?
CCOC(=O)COc1ccc(S(=O)(=O)N2CCN(c3ccccc3)CC2)cc1 | 0 | 0 | 0 | 0 | 0 | 0
Cc1ccc(OCCSc2nc(-c3ccccc3C)nc3cc(=O)[nH]n23)cc1Cl | 16µM | - | - | - | - | 16µM
O=C1COCCN1 | - | - | 0 | 0 | - | -
CCOc1ccc(-c2c(=O)n(OCc3ccccn3)c3ccccc3[n+]2[O-])cc1 | 12µM | 0 | 0 | 0 | 0 | 21µM
CCCN1Cc2cccc(C(=O)Nc3ccc(-c4nc5ccccc5[nH]4)cc3)c2C1=O | 18µM | 0 | ? | 0 | ? | ?
COc1ccc(Cl)cc1N/C(N)=N/c1nc(C)cc(C)n1 | 0 | 0 | 0 | 0 | ? | 0
Cc1ccc(-c2cc3nc(C)cc(N4CCN(C(=O)c5ccoc5)CC4)n3n2)cc1 | 18.4µM | 0 | - | - | - | ?
CCOC(=O)C1CCN(c2ccc(-c3cccs3)nn2)CC1 | ? | 0 | 0 | 0 | ? | ?
COc1ccc2c(c1)c(N=NC(N)=S)c(O)n2CC(=O)c1ccccc1 | 0 | 0 | ? | 0 | 0 | 0
COc1ccc(NC(=O)Cn2nnc(C(=O)NCc3cccs3)c2N)cc1OC | 0 | 0 | 0 | 0 | 0 | 0
SMILES | DT40 TDP1 no CPT | IL-1B inflam inh | RORgamma inh | VP16 counter | ELG1 DNA repair | TDP1 cell CPT
CCC(Sc1nc2c(sc3ccccc32)c(=O)n1CCCC(=O)NC1CCCC1)C(=O)Nc1cccc(OC)c1 (stereo unspecified) | ? | - | - | - | - | 0
COc1ccc(N2CC(C)(C)[C@H](CC(=O)Nc3ccccc3)C2=O)cc1 | 0 | 0 | - | - | - | 0
Cc1ccc(S(=O)(=O)Nc2ccc(Nc3nccn4c(-c5ccc6ccccc6c5)cnc34)cc2)cc1 | ? | 0 | - | - | - | ?
CC1(C)CCC(NC(=O)[C@@H](N)CCC(=O)O)CC1 | 0 | - | 0 | 0 | - | 0
CC(Oc1ccccc1Cl)C(=O)N1CCCN(C)CC1 (stereo unspecified) | 0 | 0 | - | - | 0 | 0
CCOC(=O)c1cc(NC(=O)Nc2ccc(Br)cc2)c(C)nc1C | ? | 0 | 0 | 0 | 0 | ?
O=C1C=CC2C(c3ccc4c(c3)OCO4)CC1N2Cc1ccccc1 (stereo unspecified) | 6.5µM | 0 | 0 | 0 | ? | 8.2µM
CCCCNS(=O)(=O)c1ccc(S(=O)(=O)NCc2ccncc2)cc1 | 7.3µM | ? | ? | ? | ? | 4.1µM
COc1cccc(NC(=O)COC(=O)c2c(C)nn(-c3ccccc3)c2C)c1 | 0 | -56 | - | - | ? | ?
Cc1ccc(C2CC(=O)Nc3cc4c(cc32)OCCO4)cc1 (stereo unspecified) | 0 | - | - | - | - | 0
CC1CCCCN1C(=S)Nc1ccc(S(=O)(=O)N2CCCCC2)cc1 (stereo unspecified) | ? | 0 | - | - | - | ?
CCN1C(=O)[C@H]2[C@H]3[C@H](O)[C@H](O)C/C(=N/OCC[C@H]4C=C[C@H](OC(C)=O)[C@@H](COC(C)=O)O4)[C@@H]3CC[C@@H]2C1=O | - | - | 0[10 µM] | 0[10 µM] | - | -
NC(=O)CC[C@H](NC(=O)c1ccc(F)cc1)C(=O)OCC(=O)NCc1ccc2c(c1)OCO2 | 0 | 0 | - | - | 0 | 0
CCO[C@H]1OC(C(=O)NC2CC2)=C[C@@H](C2CCCCC2)[C@@H]1CCCO | 23.1µM | 0 | 0 | 0 | 0 | 20.6µM
Cc1cc(C)nc(N2CCC(C(=O)Nc3cccc(C(F)(F)F)c3)CC2)n1 | 23µM | 0 | 0 | 0 | ? | ?
Cc1ccccc1C(=O)NC(=S)NCc1ccccc1 | ? | 0 | 6.31µM | 7.08µM | 0 | 0
COC(=O)c1cccc2c1-c1ccccc1/C2=N\NC(N)=O | 15µM | ? | 0 | 0 | ? | ?
Cc1cc(NCCCN2CCOCC2)n2nc(C)c(-c3ccc(F)cc3)c2n1 | 16µM | -57 | 0 | 0 | 0 | ?
CC(=O)Nc1sc(N/N=C/c2ccc(O)cc2)nc1-c1ccc(C)cc1 | 0 | 0 | 0 | 0 | ? | 0
COc1ccc(C(=O)Nc2ccc3c(c2)C(=O)c2ccccc2C3=O)cc1OC | ? | 0 | 0 | 0 | 0 | 10µM
CC1CCN(S(=O)(=O)c2ccc(NC(=O)CCN3C(=O)C4CC=CCC4C3=O)cc2)CC1 (stereo unspecified) | 0 | 0 | - | - | ? | 0
CCC(Oc1ccc(F)cc1)C(=O)Nc1c(C(=O)c2ccc(C)cc2)oc2ccccc12 (stereo unspecified) | 0 | - | - | - | - | 0
CC1(C(=O)NCc2ccccc2)Cc2c(-c3cccc(C(F)(F)F)c3)ccnc2O1 (stereo unspecified) | 5.8µM | 0 | - | - | - | 3.66µM
O=C(N/N=C/c1ccoc1)c1ccccc1O | 0 | 0 | 10µM | 18µM | 0 | 0
O=C(CCN=C1NS(=O)(=O)c2ccccc21)Nc1ccc(F)cc1Cl | 0 | 0 | - | - | 0 | 0
CCCCOc1cc(C(=O)NCCN(CC)CC)c2ccccc2n1 | 7.3µM | -50! | 0 | ? | 0 | 21µM!
c1ccc(SSc2ccccn2)nc1 | 4.6µM | -91 | - | - | - | 2.9µM
